According to PubChem BioAssay (EPA / NIEHS):
Several values for one entry are separate records, joined by “and”; a condition that tells them apart may be missing. Equal values may be shown once. Results filed as inconclusive are left out. A structure can be active in one record and inactive in another. Activity calls are given as the source filed them. Rule for the calls, unless noted: active = hit-call score of the fitted dose curve at least 0.9, where 1 is the maximum; inactive = score below 0.9.

Assays:
[1] = read-out: Interleukin-8 (IL8), CXCL8 (gene 3576); test: BSK_3C_IL8: BioMAP Diversity Plus: 3C Assay for Interleukin-8 (IL8) Biomarker Activity (AID 2283020); conditions: primary human endothelial cells (HUVEC); actives raise or lower the signal
Method in brief: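 IL-8 was measured by ELISA in HUVEC cultures 24 h after chemical dosing, with gain or loss of signal fitted relative to DMSO. Parallel SRB total-protein staining tracked overt cytotoxicity.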

[2] = read-out: Monokine induced gamma interferon (MIG), CXCL9 (gene 4283); test: BSK_3C_MIG: BioMAP Diversity Plus: 3C Assay for Monokine induced gamma interferon (MIG) Biomarker Activity (AID 2283021); conditions: primary human endothelial cells (HUVEC); actives raise or lower the signal;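 for AC50: MIG protein level measured by immunoassay in the treated endothelial cultures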
Method in brief: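 ELISA measurement of MIG in human umbilical vein endothelial cells 24 h after treatment. Cytotoxicity tracked by SRB staining in parallel cultures; gain or loss of signal fitted relative to DMSO.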

[3] = target: human Vitamin D Receptor (VDR), VDR (gene 7421) (UniProt P11473); test: ATG_VDR_TRANS: Attagene TRANS-FACTORIAL HepG2 Assay for human Vitamin D Receptor (VDR) (AID 2283022; active = hit-call score of the fitted dose curve at least 0.9, where 1 is the maximum)
Chain of human Vitamin D Receptor (VDR), VDR (gene 7421) (P11473 whole entry, looked up, the tested form may be a part): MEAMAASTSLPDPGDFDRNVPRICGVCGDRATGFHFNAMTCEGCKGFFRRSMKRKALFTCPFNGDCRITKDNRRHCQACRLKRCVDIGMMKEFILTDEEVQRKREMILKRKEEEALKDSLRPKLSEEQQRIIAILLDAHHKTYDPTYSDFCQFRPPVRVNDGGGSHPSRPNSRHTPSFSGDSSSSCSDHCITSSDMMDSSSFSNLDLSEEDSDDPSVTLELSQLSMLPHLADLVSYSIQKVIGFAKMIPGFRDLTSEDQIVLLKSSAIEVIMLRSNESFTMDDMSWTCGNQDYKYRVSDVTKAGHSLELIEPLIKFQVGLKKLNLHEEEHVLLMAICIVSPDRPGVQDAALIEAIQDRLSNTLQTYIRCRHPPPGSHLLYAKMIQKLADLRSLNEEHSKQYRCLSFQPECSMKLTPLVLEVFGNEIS
Method in brief: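 HepG2 cells were transiently transfected with multiple GAL4-UAS reporter units, so signal reflects exogenous chimeric receptor-Gal4 activity. After 24 h compound exposure, reporter mRNA was measured by RT-PCR, fluorescent labelling and capillary electrophoresis, fitted for gain of signal versus DMSO.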

[4] = BSK_3C_SRB: Viability Assessment in the BioMAP Diversity Plus: 3C Assay (AID 2283023); conditions: primary human endothelial cells (HUVEC);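 note: fitted both ways against DMSO so a hit may be signal rise or drop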
Method in brief: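 Primary human umbilical vein endothelial cells in the 3C system were read 24 h after compound dosing. Total protein was stained with 0.1% sulforhodamine B after 10% TCA fixation and read at 560 nm, with bidirectional fitting against DMSO as baseline.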

[5] = read-out: Matrix Metallopeptidase 1 (MMP1), MMP1 (gene 4312); test: BSK_BE3C_MMP1: BioMAP Diversity Plus: BE3C Assay for Matrix Metallopeptidase 1 (MMP1) Biomarker Activity (AID 2283024); conditions: primary human bronchial epithelial cells; actives raise or lower the signal
Method in brief: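 ELISA measurement of MMP-1 after 24 h compound exposure of primary human bronchial epithelial cells. Changes in either direction fitted relative to DMSO; parallel SRB staining checked overt cytotoxicity.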

[6] = BSK_3C_Vis: BioMAP Diversity Plus: 3C Assay for Morphology Visualization (AID 2283025); conditions: primary human endothelial cells (HUVEC);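 note: fitted both ways so gain or loss versus DMSO counts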;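 for AC50: light microscopy image of cell morphology used as background control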
Method in brief: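 Light-microscopy visualization of HUVEC cultures at 24 h post-treatment, with DMSO as baseline for bidirectional fitting.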

[7] = read-out: Pselectin, SELP (gene 6403); test: BSK_4H_Pselectin: BioMAP Diversity Plus: 4H Assay for Pselectin Biomarker Activity (AID 2283026); conditions: primary human endothelial cells (HUVEC); actives raise or lower the signal
Method in brief: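 ELISA of surface P-selectin on HUVEC, 24 h after dosing, with parallel SRB staining (0.1% after 10% TCA fixation, 560 nm) for overt cytotoxicity. Activity fitted in both directions relative to DMSO.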

[8] = BSK_4H_SRB: Viability Assessment in the BioMAP Diversity Plus: 4H Assay (AID 2283027); conditions: primary human endothelial cells (HUVEC);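 note: cells exposed to compound for 24 h before staining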;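 for AC50: curves fitted both ways versus DMSO so AC50 may be loss or gain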
Method in brief: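 Cytotoxicity readout: sulforhodamine B (0.1%) staining of total protein after 10% TCA fixation, measured at 560 nm in human umbilical vein endothelium at 24 h. DMSO set the baseline; fitting was bidirectional.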

[9] = read-out: Thrombomodulin, THBD (gene 7056); test: BSK_3C_Thrombomodulin: BioMAP Diversity Plus: 3C Assay for Thrombomodulin Biomarker Activity (AID 2283029); conditions: primary human endothelial cells (HUVEC); actives raise or lower the signal
Method in brief: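 ELISA measurement of thrombomodulin on HUVEC surface 24 h after chemical dosing; activity fitted in both directions relative to DMSO vehicle.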

[10] = read-out: Urokinase-type plasminogen activator receptor (uPAR), PLAUR (gene 5329); test: BSK_4H_uPAR: BioMAP Diversity Plus: 4H Assay for Urokinase-type plasminogen activator receptor (uPAR) Biomarker Activity (AID 2283030); conditions: primary human endothelial cells (HUVEC); actives raise or lower the signal
Method in brief: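 Primary human umbilical vein endothelial cells were exposed to chemical for 24 h before cell-surface uPAR was quantified by ELISA. Activity was fitted bidirectionally against the DMSO negative control baseline.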

[11] = read-out: Vascular endothelial growth factor receptor 2 (Homo sapiens) (UniProt P35968); test: BSK_4H_VEGFRII: BioMAP Diversity Plus: 4H Assay for Vascular endothelial growth factor receptor 2 (VEGFR2) Biomarker Activity (AID 2283031); conditions: primary human endothelial cells (HUVEC); actives raise or lower the signal;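 for AC50: cell-surface VEGFR2 protein level quantified by ELISA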
Method in brief: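 Primary human umbilical vein endothelial cells in the BioMAP 4H system were dosed with test chemical, and 24 h later VEGFRII was measured by ELISA. Activity was fitted bidirectionally against DMSO as negative control and baseline.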

[12] = read-out: Human Leukocyte Antigen - DR isotype (HLADR), HLA-DRA (gene 3122); test: BSK_BE3C_HLADR: BioMAP Diversity Plus: BE3C Assay for Human Leukocyte Antigen - DR isotype (HLADR) Biomarker Activity (AID 2283032); conditions: primary human bronchial epithelial cells; actives raise or lower the signal
Method in brief: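 Cell-surface HLA-DR ELISA readout at 24 h after dosing in the BE3C primary human lung bronchial epithelial system; gain or loss of signal against DMSO, with parallel sulforhodamine B staining of total protein for overt cytotoxicity.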

[13] = read-out: Vascular cell adhesion molecule 1 (VCAM1), VCAM1 (gene 7412); test: BSK_4H_VCAM1: BioMAP Diversity Plus: 4H Assay for Vascular cell adhesion molecule 1 (VCAM1) Biomarker Activity (AID 2283033); conditions: primary human endothelial cells (HUVEC); actives raise or lower the signal
Method in brief: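 VCAM-1 ELISA read 24 h after chemical dosing of HUVEC in the BioMAP 4H system, with gain or loss of signal fitted relative to DMSO. Parallel SRB staining (560 nm) checked overt cytotoxicity.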

[14] = read-out: Interferon-gamma inducible Protein 10 (IP10), CXCL10 (gene 3627); test: BSK_BE3C_IP10: BioMAP Diversity Plus: BE3C Assay for Interferon-gamma inducible Protein 10 (IP10) Biomarker Activity (AID 2283034); conditions: primary human bronchial epithelial cells; actives raise or lower the signal
Method in brief: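 IP-10 quantified by ELISA in human primary bronchial epithelial cell cultures at 24 hours post-dosing. Gain or loss of signal fitted relative to DMSO; parallel SRB staining assessed overt cytotoxicity.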

[15] = read-out: Transforming growth factor beta 1 (TGFb1), TGFB1 (gene 7040); test: BSK_BE3C_TGFb1: BioMAP Diversity Plus: BE3C Assay for Transforming growth factor beta 1 (TGFb1) Biomarker Activity (AID 2283036); conditions: primary human bronchial epithelial cells; actives raise or lower the signal
Method in brief: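 ELISA readout of TGF-b1 from human lung bronchial epithelial primary cells, taken 24 h post-treatment. Gain or loss of signal fitted relative to DMSO baseline, with parallel SRB staining for overt cytotoxicity.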

[16] = read-out: Plasminogen activator inhibitor-1 (PAI1), SERPINE1 (gene 5054); test: BSK_BE3C_PAI1: BioMAP Diversity Plus: BE3C Assay for Plasminogen activator inhibitor-1 (PAI1) Biomarker Activity (AID 2283037); conditions: primary human bronchial epithelial cells; actives raise or lower the signal
Method in brief: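 PAI-1 was measured by ELISA in human primary bronchial epithelial cultures 24 h after chemical dosing, with cytotoxicity checked by SRB total-protein staining in parallel cultures. Activity was fitted in both directions relative to DMSO.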

[17] = read-out: urokinase plasminogen activator (uPA), PLAU (gene 5328); test: BSK_BE3C_uPA: BioMAP Diversity Plus: BE3C Assay for urokinase plasminogen activator (uPA) Biomarker Activity (AID 2283038); conditions: primary human bronchial epithelial cells; actives raise or lower the signal
Method in brief: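 Human primary bronchial epithelial cells were exposed to chemical for 24 h, then uPA levels were measured by ELISA. Responses were fitted bidirectionally against DMSO as negative control and baseline. Parallel SRB staining of total protein gauged overt cytotoxicity.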

[18] = read-out: Urokinase-type plasminogen activator receptor (uPAR), PLAUR (gene 5329); test: BSK_BE3C_uPAR: BioMAP Diversity Plus: BE3C Assay for Urokinase-type plasminogen activator receptor (uPAR) Biomarker Activity (AID 2283039); conditions: primary human bronchial epithelial cells; actives raise or lower the signal
Method in brief: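 uPAR levels were measured by ELISA after 24 h compound treatment of primary human bronchial epithelial cells, fitted in both directions relative to DMSO. Parallel SRB staining served as the cytotoxicity read-out.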

[19] = read-out: Monokine induced gamma interferon (MIG), CXCL9 (gene 4283); test: BSK_BE3C_MIG: BioMAP Diversity Plus: BE3C Assay for Monokine induced gamma interferon (MIG) Biomarker Activity (AID 2283035); conditions: primary human bronchial epithelial cells; actives raise or lower the signal
Method in brief: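 hu bronchial epithelial 1° cells, 24 h cpd; MIG by ELISA; bidirectional fit, DMSO = baseline.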

[20] = BSK_BE3C_SRB: Viability Assessment in the BioMAP Diversity Plus: BE3C Assay (AID 2283028); conditions: primary human bronchial epithelial cells;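 note: fitted both ways so AC50 may mark signal gain or loss versus DMSO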
Method in brief: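 Human primary bronchial epithelial cells were exposed to test chemicals for 24 h. Total protein in parallel cultures was then measured by staining with 0.1% sulforhodamine B after 10% TCA fixation, with absorbance read at 560 nm. Activity was fitted bidirectionally against DMSO.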

Measured: AC50

CC(C)OC(=O)Nc1cccc(Cl)c1
not listed: [19] | [20]
inactive: all other assays above

O=C(Nc1ccccc1)Nc1cnns1
not listed: [19] | [20]
inactive: all other assays above

Oc1cc(Cl)ccc1Oc1ccc(Cl)cc1Cl
inactive: [3] | [9] | [11]
active: [1] 27.3 µM [middle of 4 runs] | [2] 32.6 µM [middle of 4 runs] | [4] 10.8 µM [middle of 4 runs] | [5] 32.6 µM [middle of 4 runs] | [6] 12.6 µM [middle of 4 runs] | [7] 12.3 µM [middle of 4 runs] | [8] 20.4 µM and 17.8 µM and 20.9 µM | [10] 14.7 µM [middle of 4 runs] | [11] 6.66 µM and 9.59 µM | [12] 30.3 µM [middle of 4 runs] | [13] 23.8 µM [middle of 4 runs] | [14] 29.3 µM [middle of 4 runs] | [19] 36 µM [middle of 4 runs] | [15] 27.5 µM [middle of 4 runs] | [16] 30.1 µM [middle of 4 runs] | [17] 31.2 µM [middle of 4 runs] | [18] 30.5 µM [middle of 4 runs]

CCC(C)(C)C(=O)OC1=C(c2ccc(Cl)cc2Cl)C(=O)OC12CCCCC2
inactive: [3] | [9] | [11]
active: [1] 30.9 µM | [2] 35.2 µM | [5] 36.6 µM | [6] 29.4 µM | [7] 36.5 µM | [8] 34.3 µM | [20] 31.3 µM | [10] 32 µM | [12] 23.5 µM | [13] 36.6 µM | [14] 31.3 µM | [15] 35.7 µM | [16] 20 µM | [17] 31.1 µM | [18] 36.4 µM

OCCOc1ccccc1
not listed: [4] | [19] | [20]
inactive: all other assays above

CCC(C)Nc1c([N+](=O)[O-])cc(C(C)(C)C)cc1[N+](=O)[O-] (centres undefined)
active: [5] 11.1 µM | [6] 39 µM | [7] 20 µM | [8] 19.7 µM | [20] 14.7 µM | [11] 21 µM | [13] 15.8 µM
not listed: [4] | [19]
inactive: all other assays above
